In PubChem BioAssay AID1159580 (chemical genetic matrix, 2015):
Out of some 5,500 compounds screened, about 2,000 (36%) were called active. Another 18% or so got no clear call; they are omitted. Cut-off read from the data, not from the text of the source: active = normalized growth mostly below about 0.91 (no sharp cut-off); inconclusive = no clear call, values can overlap the other calls; inactive = mostly above about 0.92. The list shows a part of the results.

Assay: chemical genetic growth profiling, strain panel (AID 1159580);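 note: tested at 20 µM; growth read once vehicle control cultures reached saturation at 30 °C; 1 = growth at the plate median or of vehicle wells; lower values mean less growth of the strain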
Conditions: growth OD
[1] = S. cerevisiae deletion strains, locus YAL013W, strain DEP1, active compounds read low
[2] = S. cerevisiae deletion strains, locus YDR150W, strain NUM1, active compounds read low
[3] = S. cerevisiae deletion strains, locus YMR263W, strain SAP30, active compounds read low
[4] = S. cerevisiae deletion strains, locus YMR307W, strain GAS1, active compounds read low

Measured: normalized growth

CCOC(=O)NC1=C(C2CC2)C(=O)C(NC(=O)OCC)=C(C2CC2)C1=O
inactive: [1] 0.97 | S. cerevisiae deletion strains, locus YBR021W, strain FUR4, active compounds read low 0.961 | S. cerevisiae deletion strains, locus YBR229C, strain ROT2, active compounds read low 1 | S. cerevisiae deletion strains, locus YCL029C, strain bik1, active compounds read low 0.993 | S. cerevisiae deletion strains, locus YDL035C, strain GPR1, active compounds read low 1 | S. cerevisiae deletion strains, locus YDL074C, strain BRE1, active compounds read low 1.04 | S. cerevisiae deletion strains, locus YDL101C, strain DUN1, active compounds read low 1 | S. cerevisiae deletion strains, locus YDL134C, strain PPH21, active compounds read low 1 | S. cerevisiae deletion strains, locus YDL185W, strain tfp1, active compounds read low 0.98 | S. cerevisiae deletion strains, locus YDL192W, strain arf1, active compounds read low 0.991 | S. cerevisiae deletion strains, locus YDR101C, strain arx1, active compounds read low 0.993 | [2] 0.99 | S. cerevisiae deletion strains, locus YDR162C, strain NBP2, active compounds read low 1.01 | S. cerevisiae deletion strains, locus YDR318W, strain mcm21, active compounds read low 0.99 | S. cerevisiae deletion strains, locus YDR388W, active compounds read low 0.995 | S. cerevisiae deletion strains, locus YDR502C, strain sam2, active compounds read low 0.996 | S. cerevisiae deletion strains, locus YEL061C, strain CIN8, active compounds read low 0.995 | S. cerevisiae deletion strains, locus YER110C, active compounds read low 0.98 | S. cerevisiae deletion strains, locus YER155C, strain BEM2, active compounds read low 0.994 | S. cerevisiae deletion strains, locus YER167W, strain BCK2, active compounds read low 0.98 | S. cerevisiae deletion strains, locus YGL078C, strain dbp3, active compounds read low 0.983 | S. cerevisiae deletion strains, locus YGL086W, strain mad1, active compounds read low 0.982 | S. cerevisiae deletion strains, locus YGL248W, strain PDE1, active compounds read low 1 | S. cerevisiae deletion strains, locus YGR078C, strain PAC10, active compounds read low 1.01 | S. cerevisiae deletion strains, locus YGR135W, strain pre9, active compounds read low 1 | S. cerevisiae deletion strains, locus YGR229C, strain SMI1, active compounds read low 1.04 | S. cerevisiae deletion strains, locus YGR252W, strain gcn5, active compounds read low 1.02 | S. cerevisiae deletion strains, locus YHR030C, strain SLT2, active compounds read low 0.986 | S. cerevisiae deletion strains, locus YHR079C, strain IRE1 (second series), active compounds read low 0.99 | S. cerevisiae deletion strains, locus YHR094C, strain hxt1, active compounds read low 0.976 | S. cerevisiae deletion strains, locus YHR129C, strain ARP1, active compounds read low 0.999 | S. cerevisiae deletion strains, locus YHR200W, strain rpn10, active compounds read low 0.992 | S. cerevisiae deletion strains, locus YIL066C, strain RNR3, active compounds read low 1 | S. cerevisiae deletion strains, locus YIL073C, strain SPO22, active compounds read low 0.9 | S. cerevisiae deletion strains, locus YIL125W, strain kgd1, active compounds read low 0.988 | S. cerevisiae deletion strains, locus YIR030C, strain dcg1, active compounds read low 0.995 | S. cerevisiae deletion strains, locus YJL095W, strain BCK1, active compounds read low 1.05 | S. cerevisiae deletion strains, locus YJL134W, strain LCB3, active compounds read low 0.993 | S. cerevisiae deletion strains, locus YJL168C, strain set2, active compounds read low 0.993 | S. cerevisiae deletion strains, locus YJL187C, strain SWE1 (second series), active compounds read low 0.988 | S. cerevisiae deletion strains, locus YJR043C, strain POL32, active compounds read low 0.997 | S. cerevisiae deletion strains, locus YJR075W, strain HOC1, active compounds read low 0.999 | S. cerevisiae deletion strains, locus YKL009W, strain mrt4, active compounds read low 0.973 | S. cerevisiae deletion strains, locus YKL068W, active compounds read low 0.98 | S. cerevisiae deletion strains, locus YKL085W, strain MDH1 (second series), active compounds read low 0.984 | S. cerevisiae deletion strains, locus YKL085W, strain MDH1, active compounds read low 0.984 | S. cerevisiae deletion strains, locus YKL190W, strain CNB1, active compounds read low 0.994 | S. cerevisiae deletion strains, locus YKR001C, strain vps1, active compounds read low 0.989 | S. cerevisiae deletion strains, locus YLR039C, strain RIC1, active compounds read low 0.96 | S. cerevisiae deletion strains, locus YLR058C, strain SHM2, active compounds read low 0.984 | S. cerevisiae deletion strains, locus YLR102C, strain apc9, active compounds read low 0.992 | S. cerevisiae deletion strains, locus YLR262C, strain YPT6, active compounds read low 1.01 | S. cerevisiae deletion strains, locus YLR268W, strain sec22, active compounds read low 1.01 | S. cerevisiae deletion strains, locus YLR330W, strain CHS5, active compounds read low 0.989 | S. cerevisiae deletion strains, locus YLR342W, strain FKS1 (second series), active compounds read low 0.976 | S. cerevisiae deletion strains, locus YLR371W, strain rom2, active compounds read low 0.976 | S. cerevisiae deletion strains, locus YLR418C, strain cdc73, active compounds read low 1.03 | S. cerevisiae deletion strains, locus YML016C, strain PPZ1, active compounds read low 0.99 | S. cerevisiae deletion strains, locus YML032C, strain rad52, active compounds read low 0.985 | S. cerevisiae deletion strains, locus YML124C, strain tub3, active compounds read low 0.988 | S. cerevisiae deletion strains, locus YMR078C, strain ctf18, active compounds read low 0.993 | S. cerevisiae deletion strains, locus YMR223W, strain ubp8, active compounds read low 0.979 | [3] 1.01 | [4] 0.999 | S. cerevisiae deletion strains, locus YNL067W, strain RPL9B, active compounds read low 1.03 | S. cerevisiae deletion strains, locus YNL128W, strain TEP1, active compounds read low 1.01 | S. cerevisiae deletion strains, locus YNL153C, strain GIM3, active compounds read low 1.01 | S. cerevisiae deletion strains, locus YNL233W, strain BNI4, active compounds read low 1.01 | S. cerevisiae deletion strains, locus YNL250W, strain rad50, active compounds read low 0.981 | S. cerevisiae deletion strains, locus YNL271C, strain bni1, active compounds read low 0.984 | S. cerevisiae deletion strains, locus YNL298W, strain CLA4, active compounds read low 0.985 | S. cerevisiae deletion strains, locus YNL307C, strain MCK1, active compounds read low 0.985 | S. cerevisiae deletion strains, locus YNL322C, strain KRE1, active compounds read low 0.998 | S. cerevisiae deletion strains, locus YNR052C, strain pop2, active compounds read low 0.98 | S. cerevisiae deletion strains, locus YOL006C, strain TOP1, active compounds read low 1.1 | S. cerevisiae deletion strains, locus YOL012C, strain htz1 1.15 | S. cerevisiae deletion strains, locus YOL147C, strain pex11, active compounds read low 0.986 | S. cerevisiae deletion strains, locus YOR061W, strain CKA2, active compounds read low 1 | S. cerevisiae deletion strains, locus YOR069W, strain VPS5, active compounds read low 0.995 | S. cerevisiae deletion strains, locus YOR136W, strain idh2, active compounds read low 0.983 | S. cerevisiae deletion strains, locus YOR144C, strain elg1, active compounds read low 1 | S. cerevisiae deletion strains, locus YOR184W, strain ser1, active compounds read low 0.974 | S. cerevisiae deletion strains, locus YOR316C, strain cot1, active compounds read low 0.985 | S. cerevisiae deletion strains, locus YPL055C, strain LGE1, active compounds read low 1.04 | S. cerevisiae deletion strains, locus YPL241C, strain CIN2, active compounds read low 0.999 | S. cerevisiae deletion strains, locus YPR119W, strain clb2, active compounds read low 0.988 | S. cerevisiae deletion strains, locus YPR141C, strain kar3, active compounds read low 0.984 | S. cerevisiae deletion strains, locus YPR163C, strain tif3, active compounds read low 0.988 | S. cerevisiae deletion strains, locus YPR167C, strain met16, active compounds read low 1 | S. cerevisiae deletion strains, strain wtn01, active compounds read low 0.995 | S. cerevisiae strains, strain wild type, active compounds read low 0.995

Nc1nc(Nc2ccccc2)nc2c1ncn2[C@@H]1O[C@H](CO)[C@H](O)C1O (stereo partly drawn)
inactive: [1] 0.982 | S. cerevisiae deletion strains, locus YAL040C, strain CLN3, active compounds read low 1.05 | S. cerevisiae deletion strains, locus YCL061C, strain MRC1 (second series), active compounds read low 0.999 | [2] 0.999 | S. cerevisiae deletion strains, locus YDR363W, strain ESC2, active compounds read low 1.02 | S. cerevisiae deletion strains, locus YER002W, strain NOP16, active compounds read low 1 | [3] 1 | [4] 1 | S. cerevisiae deletion strains, locus YNL175C, strain NOP13, active compounds read low 1.01 | S. cerevisiae deletion strains, locus YNL197C, strain WHI3, active compounds read low 1.01 | S. cerevisiae deletion strains, locus YNL224C, strain SQS1, active compounds read low 1.01 | S. cerevisiae deletion strains, locus YOR083W, strain WHI5 (second series), active compounds read low 1.02
